Results reported in the supplement of paper PMC11732987, “Enantioselective OTUD7B fragment discovery through chemoproteomics screening and high-throughput optimisation” (Communications Chemistry, 2025).
A number with no mark means an inactive call.

compound: ClCC(=O)N1CCC(CC#N)C1; assay: log2 ratio of Biotin-Ahx-Ub-VS probe labelling (compound/DMSO); higher = less target engagement, active = hit call of the paper (q ≤ 0.05, log2 ratio ≤ -1); details: compound concentration: 50uM; treatment time: 3 h
Experimental: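 Round 2 competitive ABPP in HEK293T lysate. Purified HTC-D2B compounds were tested at 50 and 200 µM for 3 h, followed by Biotin-Ahx-Ub-VS enrichment and diaPASEF LC-MS/MS. Values are the average log2 ratio (compound/DMSO) from an unpaired t-test (n=3 treated, n=26 DMSO).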

Sequence of UniProt Q9Y5T5 (Q9Y5T5 whole entry, looked up): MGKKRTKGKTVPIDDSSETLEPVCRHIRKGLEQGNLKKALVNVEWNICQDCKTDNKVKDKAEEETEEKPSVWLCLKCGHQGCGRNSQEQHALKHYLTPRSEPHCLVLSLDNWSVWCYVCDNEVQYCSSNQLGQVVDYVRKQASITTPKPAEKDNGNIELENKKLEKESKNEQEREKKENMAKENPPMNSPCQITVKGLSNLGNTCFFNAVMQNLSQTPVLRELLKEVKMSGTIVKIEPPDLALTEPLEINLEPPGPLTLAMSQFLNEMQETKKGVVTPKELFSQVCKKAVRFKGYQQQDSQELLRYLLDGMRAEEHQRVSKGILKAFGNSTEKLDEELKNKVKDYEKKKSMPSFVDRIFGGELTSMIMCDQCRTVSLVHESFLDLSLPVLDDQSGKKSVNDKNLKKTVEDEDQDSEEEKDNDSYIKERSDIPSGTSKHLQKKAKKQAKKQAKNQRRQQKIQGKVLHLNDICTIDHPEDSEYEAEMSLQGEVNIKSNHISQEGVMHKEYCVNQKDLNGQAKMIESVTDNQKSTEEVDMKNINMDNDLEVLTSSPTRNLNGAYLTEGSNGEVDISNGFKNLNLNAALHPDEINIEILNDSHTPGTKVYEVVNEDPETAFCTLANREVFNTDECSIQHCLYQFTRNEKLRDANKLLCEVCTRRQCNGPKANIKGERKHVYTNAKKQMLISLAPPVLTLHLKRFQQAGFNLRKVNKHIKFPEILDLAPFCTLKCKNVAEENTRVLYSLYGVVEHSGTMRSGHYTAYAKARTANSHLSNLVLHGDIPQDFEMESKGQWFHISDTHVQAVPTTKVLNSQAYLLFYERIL
Sequence of UniProt Q86UV5 (Q86UV5 whole entry): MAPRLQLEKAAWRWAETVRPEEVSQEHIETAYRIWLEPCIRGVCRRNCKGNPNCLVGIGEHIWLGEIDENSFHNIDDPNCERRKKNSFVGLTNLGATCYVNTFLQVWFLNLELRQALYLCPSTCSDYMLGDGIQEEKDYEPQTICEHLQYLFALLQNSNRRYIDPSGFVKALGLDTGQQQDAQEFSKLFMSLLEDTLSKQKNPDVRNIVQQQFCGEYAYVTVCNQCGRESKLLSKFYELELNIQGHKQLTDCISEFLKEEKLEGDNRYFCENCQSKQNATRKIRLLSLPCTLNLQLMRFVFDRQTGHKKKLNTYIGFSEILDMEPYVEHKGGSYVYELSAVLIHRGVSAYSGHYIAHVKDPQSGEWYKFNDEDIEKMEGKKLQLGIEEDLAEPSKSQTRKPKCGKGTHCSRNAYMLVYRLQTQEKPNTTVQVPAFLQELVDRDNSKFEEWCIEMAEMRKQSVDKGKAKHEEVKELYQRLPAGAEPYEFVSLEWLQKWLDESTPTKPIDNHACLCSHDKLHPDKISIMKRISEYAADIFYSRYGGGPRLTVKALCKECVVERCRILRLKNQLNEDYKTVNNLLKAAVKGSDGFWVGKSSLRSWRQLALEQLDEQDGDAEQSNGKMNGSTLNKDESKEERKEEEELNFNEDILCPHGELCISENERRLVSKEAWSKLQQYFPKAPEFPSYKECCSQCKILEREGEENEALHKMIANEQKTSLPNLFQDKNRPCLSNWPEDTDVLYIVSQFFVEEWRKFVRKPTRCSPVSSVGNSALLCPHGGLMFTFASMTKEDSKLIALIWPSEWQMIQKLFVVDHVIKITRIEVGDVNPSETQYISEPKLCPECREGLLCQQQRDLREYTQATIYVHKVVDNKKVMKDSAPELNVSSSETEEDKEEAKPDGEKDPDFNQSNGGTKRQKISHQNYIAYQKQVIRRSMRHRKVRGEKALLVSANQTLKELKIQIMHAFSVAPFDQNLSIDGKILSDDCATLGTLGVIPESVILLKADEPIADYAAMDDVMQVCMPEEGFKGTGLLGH
Sequence of UniProt P15374 (P15374 whole entry): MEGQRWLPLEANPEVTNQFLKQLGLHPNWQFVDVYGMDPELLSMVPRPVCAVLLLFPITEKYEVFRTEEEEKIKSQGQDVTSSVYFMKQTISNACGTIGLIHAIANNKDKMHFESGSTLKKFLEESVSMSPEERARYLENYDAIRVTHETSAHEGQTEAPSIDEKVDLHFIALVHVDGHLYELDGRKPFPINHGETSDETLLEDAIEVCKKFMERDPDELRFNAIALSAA
Sequence of UniProt O00487 (O00487 whole entry): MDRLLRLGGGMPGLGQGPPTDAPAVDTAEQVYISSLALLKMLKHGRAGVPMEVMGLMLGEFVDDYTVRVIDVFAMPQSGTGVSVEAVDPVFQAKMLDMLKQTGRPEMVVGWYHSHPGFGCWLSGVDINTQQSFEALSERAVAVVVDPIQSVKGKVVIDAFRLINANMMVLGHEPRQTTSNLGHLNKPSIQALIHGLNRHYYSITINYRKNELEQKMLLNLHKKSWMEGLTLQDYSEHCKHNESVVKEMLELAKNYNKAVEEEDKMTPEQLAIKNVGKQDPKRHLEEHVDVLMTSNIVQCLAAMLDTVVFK
Sequence of UniProt Q8N6M0 (Q8N6M0 whole entry): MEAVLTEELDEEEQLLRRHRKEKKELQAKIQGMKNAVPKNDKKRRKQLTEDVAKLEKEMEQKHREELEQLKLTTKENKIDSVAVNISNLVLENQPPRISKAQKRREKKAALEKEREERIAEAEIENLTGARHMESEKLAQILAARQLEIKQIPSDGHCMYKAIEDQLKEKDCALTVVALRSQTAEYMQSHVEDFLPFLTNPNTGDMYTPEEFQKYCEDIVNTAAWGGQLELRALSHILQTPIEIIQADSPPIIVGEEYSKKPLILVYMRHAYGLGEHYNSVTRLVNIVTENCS
Sequence of UniProt Q6GQQ9 (Q6GQQ9 whole entry): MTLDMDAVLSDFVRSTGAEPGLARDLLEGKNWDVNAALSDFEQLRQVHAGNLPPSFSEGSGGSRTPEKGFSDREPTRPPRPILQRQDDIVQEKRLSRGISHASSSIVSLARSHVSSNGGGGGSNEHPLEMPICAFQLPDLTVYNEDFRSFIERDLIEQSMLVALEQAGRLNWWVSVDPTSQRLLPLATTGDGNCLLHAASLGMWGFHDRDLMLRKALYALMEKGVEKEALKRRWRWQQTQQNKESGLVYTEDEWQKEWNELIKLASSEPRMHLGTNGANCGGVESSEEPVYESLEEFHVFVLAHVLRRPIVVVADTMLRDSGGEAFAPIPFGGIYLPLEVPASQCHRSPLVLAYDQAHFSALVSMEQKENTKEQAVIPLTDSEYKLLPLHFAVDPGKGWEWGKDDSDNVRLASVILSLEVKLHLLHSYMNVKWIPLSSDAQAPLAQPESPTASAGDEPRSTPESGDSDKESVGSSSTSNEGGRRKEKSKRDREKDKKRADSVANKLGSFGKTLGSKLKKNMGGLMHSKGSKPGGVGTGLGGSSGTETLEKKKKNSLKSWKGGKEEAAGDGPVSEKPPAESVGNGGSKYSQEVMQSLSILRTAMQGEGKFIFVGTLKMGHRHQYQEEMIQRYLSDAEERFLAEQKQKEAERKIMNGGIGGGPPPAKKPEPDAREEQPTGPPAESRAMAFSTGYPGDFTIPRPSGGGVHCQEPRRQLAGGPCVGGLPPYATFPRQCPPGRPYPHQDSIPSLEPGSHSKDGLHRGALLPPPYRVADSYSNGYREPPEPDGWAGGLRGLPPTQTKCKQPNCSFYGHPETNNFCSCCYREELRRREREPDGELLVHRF
Sequence of UniProt Q70EL2 (Q70EL2 whole entry): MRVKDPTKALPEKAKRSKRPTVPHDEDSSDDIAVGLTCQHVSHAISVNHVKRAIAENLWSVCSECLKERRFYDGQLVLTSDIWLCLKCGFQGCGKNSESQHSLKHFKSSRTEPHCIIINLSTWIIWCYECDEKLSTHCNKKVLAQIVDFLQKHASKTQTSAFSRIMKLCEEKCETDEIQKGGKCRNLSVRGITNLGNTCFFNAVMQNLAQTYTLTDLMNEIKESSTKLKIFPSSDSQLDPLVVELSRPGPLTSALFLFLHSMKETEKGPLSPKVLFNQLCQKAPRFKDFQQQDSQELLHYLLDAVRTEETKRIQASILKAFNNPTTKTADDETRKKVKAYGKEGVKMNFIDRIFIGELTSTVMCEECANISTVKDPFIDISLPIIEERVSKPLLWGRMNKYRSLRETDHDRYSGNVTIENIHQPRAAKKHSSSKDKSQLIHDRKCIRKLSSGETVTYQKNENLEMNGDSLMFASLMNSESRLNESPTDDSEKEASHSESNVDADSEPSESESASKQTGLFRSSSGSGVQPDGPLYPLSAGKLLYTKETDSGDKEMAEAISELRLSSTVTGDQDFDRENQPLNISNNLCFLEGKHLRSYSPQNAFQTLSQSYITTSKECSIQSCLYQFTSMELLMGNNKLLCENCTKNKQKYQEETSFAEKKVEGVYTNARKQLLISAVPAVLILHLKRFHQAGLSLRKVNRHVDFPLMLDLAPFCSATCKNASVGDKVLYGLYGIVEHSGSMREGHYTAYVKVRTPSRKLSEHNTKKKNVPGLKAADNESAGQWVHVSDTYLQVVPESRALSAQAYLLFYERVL
Sequence of UniProt P09936 (P09936 whole entry, looked up): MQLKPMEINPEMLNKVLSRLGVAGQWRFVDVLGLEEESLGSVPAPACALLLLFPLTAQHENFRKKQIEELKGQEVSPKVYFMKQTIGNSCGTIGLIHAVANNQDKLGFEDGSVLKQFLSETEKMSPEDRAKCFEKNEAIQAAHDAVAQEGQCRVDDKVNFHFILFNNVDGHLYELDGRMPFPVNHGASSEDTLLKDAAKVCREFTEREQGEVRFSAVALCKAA
Sequence of UniProt Q9NUU6 (Q9NUU6 whole entry): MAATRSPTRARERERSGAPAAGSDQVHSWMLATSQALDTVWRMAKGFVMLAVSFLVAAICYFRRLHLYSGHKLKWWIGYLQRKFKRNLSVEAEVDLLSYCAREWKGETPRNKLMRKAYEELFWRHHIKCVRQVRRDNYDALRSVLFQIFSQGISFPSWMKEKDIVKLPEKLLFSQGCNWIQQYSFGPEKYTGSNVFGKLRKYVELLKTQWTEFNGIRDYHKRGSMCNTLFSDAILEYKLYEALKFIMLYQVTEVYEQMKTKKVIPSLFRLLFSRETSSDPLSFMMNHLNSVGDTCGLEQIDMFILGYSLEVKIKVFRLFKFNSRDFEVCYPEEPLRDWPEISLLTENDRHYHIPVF

Target | log2 ratio of Biotin-Ahx-Ub-VS probe labelling
BAP1 (UniProt Q92560) | -0.376
USP9X (UniProt Q93008) | 0.0276
UCHL1 (UniProt P09936) | -0.297
UniProt Q9UGI0 | -0.025
UniProt Q70EL2 | -0.0717
UniProt O00487 | -0.033
USP36 (UniProt Q9P275) | -0.193
USP42 (UniProt Q9H9J4) | -0.0062
OTUD6B (UniProt Q8N6M0) | -0.197
COPS5 (UniProt Q92905) | -0.111
USP8 (UniProt P40818) | -0.261
USP39 (UniProt Q53GS9) | -0.0848
OTUD7B (UniProt Q6GQQ9) | -0.339
OTUD4 (UniProt Q01804) | -0.19
FAM105A (UniProt Q9NUU6) | -0.103
USP5 (UniProt P45974) | -0.0602
USP16 (UniProt Q9Y5T5) | -0.133
UCHL3 (UniProt P15374) | -0.263
USP48 (UniProt Q86UV5) | -0.0601
USP24 (UniProt Q9UPU5) | -0.155

same assay, conditions: compound concentration: 200uM; treatment time: 3 h

Target | log2 ratio of Biotin-Ahx-Ub-VS probe labelling
BAP1 (UniProt Q92560) | -0.502
USP9X (UniProt Q93008) | -0.109
UCHL1 (UniProt P09936) | -0.13
UniProt Q9UGI0 | -0.16
UniProt Q70EL2 | -0.437
UniProt O00487 | -0.198
USP36 (UniProt Q9P275) | 0.0225
USP42 (UniProt Q9H9J4) | 0.221
OTUD6B (UniProt Q8N6M0) | -0.265
COPS5 (UniProt Q92905) | -0.11
USP8 (UniProt P40818) | -0.168
USP39 (UniProt Q53GS9) | 0.0939
OTUD7B (UniProt Q6GQQ9) | -0.552
OTUD4 (UniProt Q01804) | -0.226
FAM105A (UniProt Q9NUU6) | 0.0672
USP5 (UniProt P45974) | 0.0332
USP16 (UniProt Q9Y5T5) | -0.669
UCHL3 (UniProt P15374) | -0.193
USP48 (UniProt Q86UV5) | -0.185
USP24 (UniProt Q9UPU5) | -0.576
